Measles CPE = protection of cells from measles virus; hit rate 1.5% among 140,000; protection (pct of control), % at 4 µM; Measles virus-infected cells, CPE protection, absorbance; in the data active = protection mostly above about 24%, no sharp cut-off; inactive = mostly below about 26%
CYP2C19 inhib = human CYP2C19 inhibition. P33261. CYP2C19 Supersomes, luciferin-H EGE luminescence, 30 min. inhibition, % at 5 µM. hit rate 21% among 96,000;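 active = CYP2C19 inhibition above a set limit at 5 µM in the primary screen, cut at about 50% in these data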
Target sequence (P33261 whole entry, looked up): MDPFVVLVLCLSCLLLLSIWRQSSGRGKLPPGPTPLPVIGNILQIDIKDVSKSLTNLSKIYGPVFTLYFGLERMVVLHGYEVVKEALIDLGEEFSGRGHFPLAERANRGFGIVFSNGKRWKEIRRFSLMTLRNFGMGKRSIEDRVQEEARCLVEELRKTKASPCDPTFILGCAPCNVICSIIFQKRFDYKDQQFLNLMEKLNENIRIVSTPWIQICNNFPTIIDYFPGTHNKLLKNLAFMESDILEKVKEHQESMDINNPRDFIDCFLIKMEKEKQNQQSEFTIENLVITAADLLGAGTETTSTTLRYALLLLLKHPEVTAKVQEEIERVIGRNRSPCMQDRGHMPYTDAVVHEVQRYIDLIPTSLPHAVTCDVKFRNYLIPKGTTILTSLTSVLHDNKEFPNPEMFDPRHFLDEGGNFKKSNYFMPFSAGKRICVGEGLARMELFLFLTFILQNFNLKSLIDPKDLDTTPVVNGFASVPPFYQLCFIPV
CYP2C19 activ = cytochrome P450 2C19 (human) activation; P33261; recombinant CYP2C19, luciferin-H EGE luminescence; stronger effect = higher value; 0 = fully inhibited enzyme, 1 = untreated enzyme; activation factor at 5 µM; 96,000 tested, under 10 active; AID 1025;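 active = activation factor of at least 2 at 5 µM in the primary screen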
CYP2C9 act = CYP2C9 (human) activation | P11712 | recombinant CYP2C9, luciferin-H conversion, luminescence; stronger effect = higher value; factor 1 = untreated enzyme, 0 = blocked | activation factor at 5 µM | hit rate 1.4% among 96,000;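 active = activation factor of 2 or more for CYP2C9 at a 5 µM dose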
CYP2C9 inhib = human CYP2C9 inhibition; P11712; CYP2C9 Supersomes, luciferin-H conversion, luminescence; inhibition, % at 5 µM; hit rate 20% among 96,000; AID 777;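 active = blocking of liver enzyme CYP2C9 beyond about 50% at 5 µM, limit read from the data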
Numbers stand for hits; i = inactive; nt = no result shown. Rows were chosen to be rich in hits. Some 22% of all compounds tested hit in one or more screens of this group.

SMILES	Measles CPE	CYP2C19 inhib	CYP2C19 activ	CYP2C9 act	CYP2C9 inhib
CC(=O)Nc1ccc(OCC(O)CN2CCN(c3ccc(Cl)cc3)CC2)cc1 (stereo not drawn)	i	nt	nt	nt	nt
CCOC(=O)C1(C)NC(c2ccc(N(C)C)cc2)C2C(=O)N(c3ccc(OC)cc3)C(=O)C21 (stereo not drawn)	i	57.3	i	i	i
C(=N\n1cnnc1)/c1ccc2ncccc2c1	i	56.7	i	i	i
CC1CCCC(NC(=O)COC(=O)CCC2CCCC2)C1C (stereo not drawn)	i	i	i	i	63.5
Cc1ccc(S(=O)(=O)Cn2nnnc2CN2CCCC3(CCCCC3)C2)cc1	i	93.2	i	i	83.0
COc1ccc(CC/C(=N\O)C2(O)CCCCC2)cc1	i	58.5	i	i	69.8
CCOC(=O)c1sc(NC(=O)c2ccc(C)s2)cc1C	i	i	i	i	i
COc1ccc(S(=O)(=O)N2CC3CCCN3c3cc(C(F)(F)F)ccc32)cc1 (stereo not drawn)	i	92	i	i	i
CCCCC(=O)Nc1ccc(C(=O)NNC(=O)CCc2ccccc2)cc1	i	i	i	i	i
Cc1cc(Cl)cc(Cl)c1OCCCCN(C)C	i	nt	nt	nt	nt
Cc1ccc(NC(=O)COc2ccc(/C=C3/SC(=Nc4ccccc4)N(Cc4cccnc4)C3=O)cc2)cc1	i	i	i	i	53
COC(=O)Cn1c(=O)cnc2ccccc21	i	i	i	i	i
Cc1ccc2[nH]c(=O)c(C(c3nnnn3C3CCCC3)N(Cc3cccnc3)Cc3ccco3)cc2c1 (stereo not drawn)	i	i	i	i	i
Cn1c(C(=O)N2CCCc3ccccc32)cc2sccc21	i	71	i	i	i
COC(=O)c1ccc(CSc2nnc(CNC(=O)c3ccc(OC)cc3)o2)o1	i	i	i	i	i
Fc1cccc(-c2cc3nc4c(c(N5CCC6(CC5)OCCO6)n3n2)CCCC4)c1	i	i	i	i	74
O=C(c1cc2sccc2n1Cc1ccccc1)N1CCc2ccccc21	i	i	i	i	63
N#Cc1ccc(NC(=O)COC(=O)CCc2ccc(S(=O)(=O)N3CCCCC3)cc2)cc1	i	nt	nt	nt	nt
CCNS(=O)(=O)c1ccc(C(=O)Nc2ccccc2)cc1	i	i	i	i	96.9
CC(Oc1ccccc1)C(=O)NNC(=O)c1ccccn1 (stereo not drawn)	i	nt	nt	nt	nt
O=S(=O)(NCCc1ccncc1)c1cc(Br)ccc1F	i	89	i	i	51
Cn1nc(CC(=O)NCCN2C(=O)CSC2=O)c2ccccc2c1=O	i	70	i	i	i
CSc1nc(Oc2ccc(Cl)cc2)c2sccc2n1	i	i	i	i	i
CC1CC(N(C(=O)c2ccco2)c2ccccc2)c2ccccc2N1 (stereo not drawn)	i	84	i	i	96
Cc1ccc(C)c2[nH]c(=O)c(CCNC(=O)C(C)C)cc12	nt	i	i	i	i
SMILES	Measles CPE	CYP2C19 inhib	CYP2C19 activ	CYP2C9 act	CYP2C9 inhib
CCOc1ccccc1C(=O)OCC(=O)Nc1cc(Cl)ccc1Oc1ccccc1	i	nt	nt	nt	nt
CC(=O)Nc1ccccc1-c1nc2ccccc2nc1OCC(=O)c1ccc(Br)cc1	i	i	i	i	58
CCC(c1nnnn1C(C)(C)CC)N(CCN1CCOCC1)Cc1cc2cc(C)ccc2[nH]c1=O (stereo not drawn)	i	82	i	i	i
COc1ccc(C2SCCN2S(=O)(=O)c2ccc(NC(C)=O)cc2)cc1 (stereo not drawn)	i	54.6	i	i	i
CC1=C(C#N)C(NC(=O)c2ccco2)(C(F)(F)F)C(=O)N1 (stereo not drawn)	i	i	i	i	i
CN(C)C=Nc1ncc2c3ccccc3n(CCN(C)C)c2c1C#N	i	i	i	i	57.8
O=C(CSc1nccn1-c1ccc(Cl)cc1)NCc1ccc2c(c1)OCO2	i	100	i	i	98
CCOC(=O)c1c(C(=O)OCC)c(C)n(Cc2cc(OC)c(OC)c(OC)c2)c1C	i	nt	nt	nt	nt
COc1cccc(NC(=O)C2CC(=O)N=C(N)S2)c1 (stereo not drawn)	i	i	i	i	i
NC(=O)c1ccsc1NC(=O)COC(=O)Cc1cccc2ccccc12	i	97	i	i	i
CCOC(=O)C1CCCN(C(=O)CC(c2ccccc2)c2ccccc2)C1 (stereo not drawn)	i	nt	nt	nt	nt
Cc1ccc(NC(=O)c2noc3c2CC(C(C)(C)C)CC3)cc1 (stereo not drawn)	i	i	i	i	i
c1ccc(CCNc2ncnc3scc(C4COc5ccccc5O4)c23)cc1 (stereo not drawn)	i	57	i	i	73
Cc1noc(C)c1C(=O)NC(C)C1CCCO1 (stereo not drawn)	i	i	i	i	i
Cc1ccc(-c2nnc(-c3ccc(NC(=O)Cc4cccs4)cc3)o2)cc1	i	53.0	i	i	83.5
COc1c(F)c(F)c(C(=O)Nc2cccc(Cl)c2N2CCOCC2)c(F)c1F	i	i	i	i	i
COCCN(C(=O)CCl)C(C(=O)NC1CCCCC1)c1ccccc1C (stereo not drawn)	i	nt	nt	nt	nt
Cc1nc(S(=O)(=O)c2ccc(Cl)cc2)nc2c1CCC2	i	i	i	i	i
Cc1ncc(S(=O)(=O)c2ccccc2)c(-c2ccccc2)n1	i	i	i	i	i
